{"source": "PubChem BioAssay (EPA / NIEHS)", "note": "Calls of active or inactive are those of the source. The calls were made as follows: active = hit-call score of the fitted dose curve at least 0.9, where 1 is the maximum; inactive = score below 0.9.", "data": [{"assay": "ATG_Oct_MLP_CIS: Attagene CIS-FACTORIAL HepG2 Assay for human Octamer-Binding Transcription Factor (Oct) (AID 2282993)", "conditions": "HepG2 Attagene cis-factorial Oct reporter, mRNA; actives raise or lower the signal", "method": "ATG_CIS is a cell-based, multiplexed-readout assay that uses HepG2, a human liver cell line, with measurements taken at 24 hours after chemical dosing in a 24-well plate.ATG_Oct_MLP_CIS is one of 52 assay component(s) measured or calculated from the ATG_CIS assay. It is designed to make measurements of mRNA induction, a form of inducible reporter, as detected with fluorescence intensity signals by Reverse transcription polymerase chain reaction (RT-PCR) and Capillary electrophoresis technology.Data from the assay component ATG_Oct_MLP_CIS was analyzed into 1 assay endpoint. This assay endpoint, ATG_Oct_MLP_CIS, was analyzed with bidirectional fitting relative to DMSO as the negative control and baseline of activity. Using a type of inducible reporter, measures of mRNA for gain or loss-of-signal activity can be used to understand the reporter gene at the transcription factor-level as they relate to the gene POU2F1. Furthermore, this assay endpoint can be referred to as a primary readout, because this assay has produced multiple assay endpoints where this one serves a reporter gene function. To generalize the intended target to other relatable targets, this assay endpoint is annotated to the dna binding intended target family, where the subfamily is POU domain protein.\nHuman liver HepG2 cells are transiently transfected with multiple reporter transcription units (MRTUs) in 6-well plates using FuGene 6 reagent (Roche; 3 ml FuGene/1 mg DNA). The MRTU constructs are regulated by a cis-regulating element (promoter). […] A major difference between the CIS and TRANS system is that in CIS activities of endogenous TFs are measured, whereas the TRANS assay evaluates changes in activities of exogenous, chimeric NR-Gal4 proteins. […] At the end of 24 hour incubation, total RNA was isolated using TriZol reagent (Invitrogen). The isolated RNA is then reverse-transcribed using oligo(dT) primer and Mo-MLV reverse transcriptase (Invitrogen) with DNAse I (Ambion) treatment for 30 min. The one-tenth of the produced cDNA was amplified by PCR using Taq DNA polymerase (Invitrogen) and two reporter sequence-specific primers. The PCR products were fluorescently labeled by primer extension with 6-arboxyfluorescein (6-FAM) 5'-labeled reporter sequence-specific primer (2 min at 95 C, 20 s at 68 C and 10 min at 72 C) and these products were digested with 5U of HpaI (New England Biolabs) for 2h at 37 C. The fragments were purified using Qiaquick PCR columns (Qiagen), analyzed on an ABI 3130xL genetic analyzer (Applied Biosystems) with peak positions identified by using a set of X-rhodamine (ROX)-labeled MapMarker1000 molecular weight standards (BioVentures). The raw capillary electrophoresis data was processed using Attagraph software (Attagene).", "values": [{"compound": "Cc1ccc(S(=O)(=O)Oc2ccc(N=Nc3ccc(-c4ccc(N=Nc5c(O)ccc6cc(S(=O)(=O)O)cc(S(=O)(=O)O)c56)c(C)c4)cc3C)cc2)cc1", "outcome": "inactive"}, {"compound": "Clc1ccc(C(c2ccccc2Cl)C(Cl)Cl)cc1", "note": "(stereo not given)", "AC50": "26.7 µM (active)"}, {"compound": "CCCCCCCC/C=C\\CCCCCCCC(=O)OCC", "outcome": "inactive"}, {"compound": "CCN(CCN)c1cccc(C)c1", "outcome": "inactive"}, {"compound": "O=C(O)CCCCCCCCC(=O)O", "outcome": "inactive"}, {"compound": "CCC1CCCCC1", "outcome": "inactive"}, {"compound": "Cc1c(C2(c3cc(Br)c(O)c(Br)c3C)OS(=O)(=O)c3ccccc32)cc(Br)c(O)c1Br", "outcome": "inactive"}, {"compound": "CCCN(CCC)S(=O)(=O)c1ccc(C(=O)O)cc1", "outcome": "inactive"}, {"compound": "CC(C)C[C@H](NC(=O)OCC1c2ccccc2-c2ccccc21)C(=O)O", "outcome": "inactive"}, {"compound": "CSc1c(Cl)c(Cl)c(Cl)c(Cl)c1Cl", "AC50": "139 µM (active)"}, {"compound": "CN(C)CCOc1ccc(/C(=C(/CCCl)c2ccccc2)c2ccccc2)cc1", "outcome": "inactive"}, {"compound": "CCc1ccc(O)cc1", "outcome": "inactive"}, {"compound": "CC1(C)CCC[C@]2(C)[C@H]3CCO[C@]3(C)CC[C@@H]12", "outcome": "inactive"}, {"compound": "CSCCC=O", "outcome": "inactive"}, {"compound": "C=CC(C)C#N", "note": "(stereo not given)", "outcome": "inactive"}, {"compound": "COC(C)(C)CCCC(C)CC=O", "note": "(stereo not given)", "outcome": "inactive"}, {"compound": "CC(C)(N=C=O)c1cccc(C(C)(C)N=C=O)c1", "outcome": "inactive"}, {"compound": "CCOC(=O)[C@@H](C)Oc1ccc(Oc2nc3ccc(Cl)cc3o2)cc1", "outcome": "inactive"}, {"compound": "CCCCC(CC)COC(C)=O", "note": "(stereo not given)", "outcome": "inactive"}, {"compound": "CN(c1nccc(=O)[nH]1)C1CCN(c2nc3ccccc3n2Cc2ccc(F)cc2)CC1", "outcome": "inactive"}, {"compound": "OC[C@H]1O[C@@H]2O[C@H]3[C@H](O)[C@@H](O)[C@@H](O[C@H]4[C@H](O)[C@@H](O)[C@@H](O[C@H]5[C@H](O)[C@@H](O)[C@@H](O[C@H]6[C@H](O)[C@@H](O)[C@@H](O[C@H]7[C@H](O)[C@@H](O)[C@@H](O[C@H]8[C@H](O)[C@@H](O)[C@@H](O[C@H]9[C@H](O)[C@@H](O)[C@@H](O[C@H]1[C@H](O)[C@H]2O)O[C@@H]9CO)O[C@@H]8CO)O[C@@H]7CO)O[C@@H]6CO)O[C@@H]5CO)O[C@@H]4CO)O[C@@H]3CO", "outcome": "inactive"}, {"compound": "O=C(Nc1ccc2c(O)c(N=Nc3ccc(N=Nc4ccc(S(=O)(=O)O)cc4)cc3)c(S(=O)(=O)O)cc2c1)c1ccccc1", "outcome": "inactive"}, {"compound": "COc1ccc(CCN2CCC(Nc3nc4ccccc4n3Cc3ccc(F)cc3)CC2)cc1", "outcome": "inactive"}, {"compound": "CCCCCCOC(=O)C(C)C", "outcome": "inactive"}, {"compound": "CC1(C)O[C@@H]2[C@@H](CO[C@@]3(COS(N)(=O)=O)OC(C)(C)O[C@@H]23)O1", "outcome": "inactive"}, {"compound": "CCCCCCCCCCCCCC(=O)OCC(O)CO", "note": "(stereo not given)", "outcome": "inactive"}, {"compound": "O=C1OC2(c3ccccc31)c1ccc(O)c(Br)c1Oc1c2ccc(O)c1Br", "outcome": "inactive"}, {"compound": "CCOc1ccccc1O", "outcome": "inactive"}, {"compound": "CC(C)Nc1nc(N)nc(Cl)n1", "outcome": "inactive"}, {"compound": "NC1CCCCC1N", "note": "(stereo not given)", "outcome": "inactive"}, {"compound": "O=C1NC2NC(=O)NC2N1", "note": "(stereo not given)", "AC50": "0.167 µM (active)"}, {"compound": "CC(C)(C)CC(C)(C)c1ccc(OCCOCC[N+](C)(C)Cc2ccccc2)cc1", "outcome": "inactive"}, {"compound": "C=CC(C)(O)CCC=C(C)C", "note": "(stereo not given)", "outcome": "inactive"}, {"compound": "CC(C)=CCCC(C)CCOC=O", "note": "(stereo not given)", "outcome": "inactive"}, {"compound": "COC(=O)C=C(C)CCC=C(C)C", "outcome": "inactive"}, {"compound": "N#Cc1ccc(CC(=O)c2cccc(C(F)(F)F)c2)cc1", "outcome": "inactive"}, {"compound": "O=C(c1ccccc1)C(O)c1ccccc1", "note": "(stereo not given)", "outcome": "inactive"}, {"compound": "CCCCCCOC(=O)CCC", "outcome": "inactive"}, {"compound": "c1ccc2cc(Nc3ccc(Nc4ccc5ccccc5c4)cc3)ccc2c1", "outcome": "inactive"}, {"compound": "CC(CN=Cc1ccccc1O)N=Cc1ccccc1O", "note": "(stereo not given)", "outcome": "inactive"}]}]}
